Assay results published in PubChem BioAssay.
Values without a mark were called inactive. Active and inactive are the calls of the source.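 The calls were made as follows: active = z-score of at least 1.8 in each of two replicates, scored against plate mean and spread of sample wells; inactive = the rest.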

Experiment: galactose survival enhancers in mitochondrial complex I cybrids – cell-based, galactose medium, ATP luminescence, primary screen (AID 1645843);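 also: positive z means more ATP and so rescue of galactose-driven cybrid death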
Settings: complex I mutant cybrid cells, 72 h, stronger effect = higher value

| SMILES | z-score |
| --- | --- |
| CCOC(=O)c1ccc(N2CCN(CC(C)C)C(=O)C2C)nc1 (stereo unspecified) | -0.53 |
| CC(C)C1C(=O)N(C)CCN1C(=O)C1(C)CC1 (stereo unspecified) | -0.54 |
| CC(C)CN1CCC(CNCc2ccc(C#CC(C)(C)O)s2)CC1 | -1.05 |
| CC(C)CCC(=O)N(C)CCCC1CCCC1 | -0.145 |
| CC1(C)CC(CC(=O)N2CCC(n3cc(C(C)(C)O)nn3)CC2)CC(C)(C)N1 | -0.57 |
| OCCCCCNCC1(N2CCOCC2)CCCCCC1 | -0.47 |
| CCn1cc(-c2cc(C(=O)N3CCN(C)C(=O)C3C)c3ccc(C)cc3n2)cn1 (stereo unspecified) | -0.19 |
| O=C1NCCN(C(=O)c2ccc(F)c(F)c2)C1Cc1ccccc1 (stereo unspecified) | -0.495 |
| c1ccc(CC2CCN(C3CCSC3)CC2)cc1 (stereo unspecified) | -0.3 |
| CCCCc1cn(C2CCN(C(=O)[C@@H]3CCCO3)CC2)nn1 | -0.55 |
| CCCCC(CC)CN1CCc2[nH]nc(C3CC3)c2C1 (stereo unspecified) | -0.03 |
| COc1cccc(-n2cc(-c3ccnc(N(C)CCn4ccnc4)n3)cn2)c1 | 1.84 |
| CC(C)CC1(CO)CCCN(C(=O)c2cccc(C#CC(C)(C)O)c2)C1 (stereo unspecified) | -0.79 |
| Cc1cc(C)c(CN[C@@H](C)C(C)C)c(C)c1CO | -0.51 |
| CCCCc1cn(C2CCN(C(=O)C3CCCCCC3)CC2)nn1 | -0.56 |
| Cc1ccc(C)c(CNC(=O)Nc2nc(C)ns2)c1 | 0.47 |
| CC(=O)N1CCN(C(=O)c2c(-c3ccccc3)nn(-c3ccccc3)c2C)CC1 | -0.38 |
| COc1cc(F)c(C(=O)N(C)CC2CCCCN2C)c(F)c1 (stereo unspecified) | -0.575 |
| COc1nccnc1-c1ccc2c(c1)OCO2 | 0.365 |
| Cc1ccc(F)cc1-c1cccc(C(=O)c2nccn2C)c1 | -0.54 |
| Cc1ccc2c(C(=O)N3CCCCC3C)cc(-c3cnn(C(C)C)c3)nc2c1 (stereo unspecified) | -0.16 |
| CCc1noc(CN(C(=O)c2ccccc2-n2cccn2)C(C)C)n1 | -0.655 |
| Cc1ccc2nc(-c3cnc(C(C)(C)C)nc3)cc(C(=O)N(C)C(C)C)c2c1 | -0.47 |
| CCn1cc(-c2cc(C(=O)N3CCCCCC3)c3ccc(C)c(C)c3n2)cn1 | 1.92 (active) |

| SMILES | z-score |
| --- | --- |
| CCCc1cn(C2CCN(C(=O)CC3CC(C)(C)NC(C)(C)C3)CC2)nn1 | -0.53 |
| CC(Oc1ccc2c(c1)OCO2)C(=O)N1CCCCC1CCN1CCCC1=O (stereo unspecified) | 1.73 |
| Cc1nc(NC(=O)N2CCCC(c3nc4ccccc4[nH]3)C2)nn1C (stereo unspecified) | 0.195 |
| COc1ccc(-c2nc(N)nc(Nc3ccc(C)cc3)n2)cc1F | -0.745 |
| Cc1cc(CC(=O)Nc2cc(C)nn2C2CCCCC2)on1 | 0.225 |
| Cc1ccc2c(C(=O)N3CCCCC3)cc(-c3cnn(C(C)C)c3)nc2c1 | -0.385 |
| COc1ccc(-c2noc(C3CC(C(C)C)=NO3)n2)c(OC)c1 (stereo unspecified) | -0.525 |
| COc1cccc2ccc(N3CCN(Cc4ccccn4)CC3)nc12 | -0.51 |
| Cc1cccc(-n2cc(-c3ccn(CC(=O)Nc4ccnn4C)n3)cn2)c1 | 1.22 |
| COc1cccc2c(C)cc(N3CCC[C@H]3CO)nc12 | -0.095 |
| CCCC[C@@H](N)C(=O)N1CCC(n2cc(CCCO)nn2)CC1 | -0.47 |
| CCN(C(=O)c1cc(-c2cnc(C(C)C)nc2)nc2cc(F)ccc12)C(C)C | -0.47 |
| Cc1ccccc1-c1cccc(C(=O)c2nccn2C)c1 | -0.54 |
| CCc1n[nH]c2c1CN(C(=O)c1cncc(C)c1)CC2 | 1.23 |
| CCn1nc(C(C)C)cc1C(=O)N1CCC(n2cc(CC(C)C)nn2)CC1 | -0.55 |
| CCN(CC)C(CNCc1ccc(OC)c(F)c1)c1ccco1 (stereo unspecified) | -0.84 |
| COc1ccccc1CNC(=O)Nc1nnc(C)s1 | 4.88 (active) |
| CCCCCC(=O)N1CCC(n2cc(C3CCCCC3)nn2)CC1 | -0.415 |
| c1coc(-c2nc3c(cnn3Cc3cccs3)[nH]2)c1 | -0.74 |
| Cc1nn(C)cc1-c1ccnc(N2CCN(Cc3ccc(F)cc3)C(=O)C2)n1 | 0.865 |
| Cn1cc(-c2cc(C(=O)N3CCc4ccccc4C3)c3cc(F)ccc3n2)cn1 | 1 |
| CC1CCCN1C(=O)c1cc(-c2cnn(C(C)C)c2)nc2cc(F)ccc12 (stereo unspecified) | -0.72 |
| CC(C)CN1CCN(c2ccc(C(F)(F)F)cn2)C(C)C1=O (stereo unspecified) | -0.56 |
| CCOc1ccc2ccccc2c1-c1nc2c(cnn2CC)[nH]1 | -0.255 |

| SMILES | z-score |
| --- | --- |
| CCc1nc(C)ccc1OCC(=O)N1CCc2[nH]nc(C3CCC3)c2C1 | -0.6 |
| O=C(C1CCCCCC1)N1CCc2[nH]nc(C3CCC3)c2C1 | 0.435 |
| CSCc1ccc(C(=O)Nc2cccc3cccnc23)o1 | 1.12 |
| CC(C)c1ncc(C(=O)N2CCC(n3cc(-c4ccccn4)nn3)CC2)cn1 | 0.26 |
| Clc1ccc(C(Cn2ccnc2)OCc2csc3c(Cl)cccc23)c(Cl)c1 (stereo unspecified) | 0.155 |
| CC(O)c1cn(CC2CCN(C(=O)CC3CCCCCC3)CC2)nn1 (stereo unspecified) | -0.54 |
| CC(C)Cc1cn(C2CCN(C3CCCCCC3)CC2)nn1 | -0.565 |
| Cc1cnc(CN(C)Cc2ccc(-c3nc(C(F)(F)F)c(C)c(=O)[nH]3)cc2)[nH]1 | -0.58 |
| C=C1C2(C(=O)N3CCC(CCN4CCCC4=O)CC3)CCC(C2)C1(C)C (stereo unspecified) | -0.41 |
| COc1ccc(OC)c(-c2ncnc3sc(C)c(C)c23)c1 | 0.645 |
| CCCC(NC(=O)c1ccc(C#N)cc1)c1ccccc1 (stereo unspecified) | -0.32 |
| COc1cccc2ccc(-c3ccc(C(C)=O)cc3)nc12 | 2.67 (active) |
| COc1ccc(CCC(C)NC2CC(C)(C)NC(C)(C)C2)cc1 (stereo unspecified) | -0.505 |
| CC(=O)NCCC1CCN(C(=O)C(C)(C)Oc2cc(C)ccc2Cl)CC1 | -0.545 |
| CC(C)c1cc(C(=O)N2CCCC(c3ccccc3)C2)on1 (stereo unspecified) | -0.55 |
| O=C(Nc1n[nH]c(Cc2ccccc2)n1)N1CCN(C(=O)c2ccco2)CC1 | 2.72 (active) |
| CC(C)c1nc(Cn2cnc3ccsc3c2=O)cs1 | -0.55 |
| Cc1cccc(C2CCCN(C(=O)c3cc(C(C)C)no3)C2)c1 (stereo unspecified) | 1.05 |
| Cc1cccc2ncn(C3CC(C)(C)NC(C)(C)C3)c(=O)c12 | -0.515 |
| O=C(C(=O)N1CCCCC1c1nc2ccc(F)cc2[nH]1)c1ccccc1 (stereo unspecified) | 0.05 |
| CC1(C)CCN(C(=O)c2cc(-c3cnc(C4CC4)nc3)nc3cc(F)ccc23)C1 | -0.56 |
| CCC(CO)n1cnc2sc3c(c2c1=O)CCCCC3 (stereo unspecified) | 1.99 |
| Cc1nsc(NC(=O)N2CCCCC2c2cccc(F)c2)n1 (stereo unspecified) | -0.55 |
